Each structure is given as a SMILES string. This is part of a sample that, as a whole, favours compounds with a hit. Of some 83,000 tested, about 20% had one in any assay.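 Each cell line was grown in a 96-well plate and treated with one concentration of compound for 48 hours. Values below 10 were considered active.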 Activity calls are given as the source filed them.

The experiment concerns A549/ATCC NSCLC. Briefly: NCI-60 one-dose screen, 48 h (100 = growth as untreated, 0 = no growth, -100 = all killed). Conditions: 10 µM unless noted.
As to `Oc1c(N=Nc2nn[nH]n2)ccc2ccccc12`, the growth was 77.8% (inactive).

In the case of `CCN1CCN(c2nc(NNC(=O)Cc3ccccc3)nc(N3CCN(C(c4ccccc4)c4ccccc4)CC3)n2)CC1`, the growth was 46.6% (inactive).

Turning to `COc1cc(-c2nnc(-c3nc(-c4cc(OC)c(OC)c(OC)c4)n4ccccc34)o2)ccc1N`, the growth is 28.2% (inactive).

With `CCOc1cc(/C=C/C(=O)CC(=O)/C=C/c2ccc(OC(=O)CNCCN(CC)CC)c(OCC)c2)ccc1OC(=O)CNCCN(CC)CC`, the growth was 12.4% (inactive).

Regarding `Nc1ccc2c(c1Br)Cc1ccccc1-2`, the growth was 86% (inactive).

`CCOC(=O)C1=CCC(n2cc(C)c(=O)[nH]c2=O)O1` (stereo not drawn): the growth was 96.7% (inactive).

As to `CCCCCN(CCCCC)CCCNc1c2c(nc3ccc(Cl)cc13)CCCC2`, the growth is 31.8% (inactive).

With `COc1ccc(-c2nnc3c4[nH]cnc4ncn23)c(OC)c1`, the growth is 71.6% (inactive).

With `O=C(Nc1nn2c(-c3cc(C(F)(F)F)cc(C(F)(F)F)c3)nnc2s1)C1CCCC1`, the growth was 7.1% (active).

Consider `COc1ccc(N2CCN(CC(=O)N3CCN(c4nnc(-c5ccc(Cl)cc5)c(-c5ccc(Cl)cc5)n4)CC3)CC2)cc1`, for which the growth is -8.6% (active).

As for `O=C(O)c1ccc2cccnc2c1O`, the growth is 10.4% (inactive).

For the compound `COC(=O)[C@H]1[C@H]2C[C@@H]3c4[nH]c5cc(OC)ccc5c4CCN3C[C@H]2C[C@@H](OC(=O)/C=C/c2cc(OC)c(OC)c(OC)c2)[C@@H]1OC`, the growth is 74.2% (inactive).

Regarding `COc1ccc2nc(-c3ccc(Cl)cc3)cc(-c3nnc(SCC(=O)Nc4ccc(C(C)=O)cc4)n3-c3ccccc3)c2c1`, the growth is 93.2% (inactive).

`COc1cc(/C=C/C(=O)C(C(=O)/C=C/c2ccc(OC(=O)CCNC34CC5CC(CC(C5)C3)C4)c(OC)c2)C(=O)CCNC23CC4CC(CC(C4)C2)C3)ccc1OC(=O)CCNC12CC3CC(CC(C3)C1)C2` (stereo not drawn): the growth is 29.1% (inactive).

`N#Cc1ccccc1C#Cc1ccccc1C#Cc1ccc(OCCCCCCOc2ccc(C#Cc3ccccc3C#Cc3ccccc3C#N)cc2)cc1`: the growth is 94% (inactive).

On to `O=CNc1ccc2c(c1)Cc1cc([N+](=O)[O-])ccc1-2`, for which the growth is 18.6% (inactive).

With `N#CC(C#N)C(C#N)C#N`, the growth is 79% (inactive).

As to `N/C(=N\c1nc2ccccc2s1)NC(=O)Nc1ccccc1Cl`, the growth is 21.6% (inactive).

With `O=c1c2c(=NCCCN3CCCC3)cc3c(=O)n(CCCN4CCCC4)c(=O)c4c(NCCCN5CCCC5)cc(c(O)n1CCCN1CCCC1)c2c4-3`, the growth is 7.79% (active).

Turning to `C/C(=C\CCc1ccsc1)CC/C=C(\C)CCCN1CCSCC1`, the growth was 67.5% (inactive).

`COc1ccc(CC(=O)Nc2nn3c(-c4cc(C(F)(F)F)cc(C(F)(F)F)c4)nnc3s2)cc1`: the growth was 78.1% (inactive).

For the compound `CCCCCCCCCCNCCSS(=O)(=O)O`, the growth is 69.7% (inactive).

With `O=C(Nc1ccccc1)c1cc(-n2cnc([N+](=O)[O-])c2)cc(-n2cnc([N+](=O)[O-])c2)n1`, the growth was 87% (inactive).

As to `O=C1/C(=C/c2ccc(F)cc2)Cc2ccccc21`, the growth is 91.7% (inactive).

`CCN(CC)c1ccc(N=C2C=CC(=O)C=C2NC(C)=O)cc1`: the growth was 100% (inactive).

As to `C[C@H](C(=O)N[C@@H](Cc1ccc(-c2ccccc2)cc1)C(=O)NC1CC(C)(C)N(C)C(C)(C)C1)c1ccc(-c2ccccc2)c(F)c1`, the growth is -79.1% (active).

With `CSc1nc2nc3c(nc2c(=O)n1C)C(=O)c1ccccc1C3=O`, the growth was -67.3% (active).

In the case of `O=C(C(=O)c1cc(Br)ccc1O)c1cc(Br)ccc1O`, the growth is 50.7% (inactive).

For the compound `O=C1CSC(c2ccccc2O)N1c1nnc(Cn2ccnc2)o1` (stereo not drawn), the growth was 66.5% (inactive).

With `COc1cccc(N2CCN(CC(=O)N3CCN(c4nnc(-c5ccc(Cl)cc5)c(-c5ccc(Cl)cc5)n4)CC3)CC2)c1`, the growth is -1.64% (active).

As for `CC(=O)N1N=C(c2ccc(C(F)(F)F)cc2)CC1c1ccc2c(c1)OCO2` (stereo not drawn), the growth is 91.2% (inactive).

For `CCOc1cc(/C=C/C(=O)C(C(=O)/C=C/c2ccc(OC(=O)CNc3nnc(C)s3)c(OCC)c2)C(=O)CNc2nnc(C)s2)ccc1OC(=O)CNc1nnc(C)s1`, the growth was 8.11% (active).

Turning to `CC(C)N(Cc1ccccc1)c1c(S)ssc1=S`, the growth is 4.58% (active).

Consider `Nc1ccccc1-c1ccn[nH]1`, for which the growth was 89.6% (inactive).

Regarding `FC(F)(F)c1cc(-c2nnc3n2N=C(N2CCCC2)CS3)cc(C(F)(F)F)c1`, the growth was 60.4% (inactive).

Regarding `COc1c(O)cc2c(c1CC=C(C)C)OC(=O)c1c(cc(O)c(CC=C(C)C)c1O)O2`, the growth was 57.1% (inactive).

With `Fc1ccc(-c2nn3c(-c4cc(C(F)(F)F)cc(C(F)(F)F)c4)nnc3s2)cc1`, the growth is 33.3% (inactive).

`COc1ccc2c(c1)c(CC(=O)[Se]C)c(C)n2C(=O)c1ccc(Cl)cc1`: the growth was 7.25% (active).
